Test results from PubChem BioAssay (NCATS).
A number with no mark means an inactive call. Records with an inconclusive call do not appear. Entries that show only a call come without a potency. The source made the active and inactive calls. Calls come from the whole dose curve; as a rule, active = well fitted curve in the direction sought with a large enough effect; inconclusive = small, poorly fitted or top-dose-only effect, or another doubt; inactive = no such curve, though single readings can be large; an effect the other way counts as inactive or inconclusive.

Columns and labels:
[1] = Quantitative High-Throughput drug screen in 47 multiple myeloma cell lines against the NCATS MIPE library collection: FR4_PLB cell viability assay (AID 1918924; note: nearly all actives have a fitted effect of over 35% in size; note: potency is the fitted concentration of half-maximal effect)
Summary of the method: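 Relative luminescence from CellTiter-Glo served as the viability signal, referenced to DMSO-treated (100%) and cell-free medium (0%) controls. Treatment lasted 48 hours at 37C with 500 cells per well.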

[2] = Quantitative High-Throughput drug screen in 47 multiple myeloma cell lines against the NCATS MIPE library collection: Delta47_JCRB cell viability assay (AID 1918925; note: nearly all actives have a fitted effect of over 45% in size; note: potency is the fitted concentration of half-maximal effect)
Summary of the method: (§1)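 We plated 500 myeloma cells per well, pinned in MIPE 4.0 compounds, and incubated for 48 hours at 37C. ATP was then quantified with CellTiter-Glo, with DMSO and media-only wells defining 100% and 0%.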

[3] = Quantitative High-Throughput drug screen in 47 multiple myeloma cell lines against the NCATS MIPE library collection: EJM_DSMZ cell viability assay (AID 1918926; note: nearly all actives have a fitted effect of over 30% in size; note: potency is the fitted concentration of half-maximal effect)
Summary of the method: as §1

[4] = Quantitative High-Throughput drug screen in 47 multiple myeloma cell lines against the NCATS MIPE library collection: AMO1_DSMZ cell viability assay (AID 1918927; note: nearly all actives have a fitted effect of over 30% in size; note: potency is the fitted concentration of half-maximal effect)
Summary of the method: as §1

[5] = molecular target: Phospholipid hydroperoxide glutathione peroxidase GPX4 (Homo sapiens) (UniProt P36969); assay: Primary qHTS Assay for Inhibitors of Recombinant Selenoprotein Glutathione Peroxidase 4 (GPX4) (AID 1845192); note: nearly all actives have a fitted effect of over 65% in size
Sequence of Phospholipid hydroperoxide glutathione peroxidase GPX4 (Homo sapiens) (P36969 whole entry, looked up): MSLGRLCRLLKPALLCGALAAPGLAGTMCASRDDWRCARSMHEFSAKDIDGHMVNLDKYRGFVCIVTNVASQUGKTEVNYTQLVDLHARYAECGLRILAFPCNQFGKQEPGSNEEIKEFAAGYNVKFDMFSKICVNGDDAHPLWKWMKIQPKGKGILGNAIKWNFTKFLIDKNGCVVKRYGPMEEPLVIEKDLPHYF
Summary of the method: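 qHTS, GR-coupled: GPX4 200 nM + cpd 30 min RT → GSH 1 mM, NADPH 0.5 mM, GR 100 nM → CHP 0.5 mM start; fluor 340/450 at t0 and t15 min; no-enzyme wells as control.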

[6] = molecular target: Luciferin 4-monooxygenase (Photinus pyralis) (UniProt P08659); assay: Primary firefly luciferase (FLuc) qHTS assay for identification of artifact compounds. (AID 1845220); note: nearly all actives have a fitted effect of over 60% in size
Summary of the method: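 qHTS, 15 min compound preincubation with substrate (10 uM luciferin, 10 uM ATP) at RT, then 10 nM FLuc; 5 min; luminescence; % inhibition vs no-enzyme/DMSO controls, 4-parameter Hill fit.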

[7] = Primary fluorescence-based thiol-reactive (MSTI) qHTS assay for identification of artifact compounds. (AID 1845221); note: nearly all actives have a fitted effect of over 65% in size; note: potency is the fitted concentration of half-maximal effect
Summary of the method: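 In PBS pH 7.4 with 2% DMSO, each compound met 4 uM MSTI for one hour at ambient temperature, shielded from light, before fluorescence detection.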

[8] = test system: Nanoluciferase (engineered Oplophorus gracilirostris luciferase); assay: Primary Nanoluciferase (NLuc) qHTS assay for identification of artifact compounds. (AID 1845222); note: series mostly up to about 54 µM
Summary of the method: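 Luminescence read-out of secreted NLuc in S16 cell conditioned medium (1:55); compounds tested with 15 min RT preincubation, then Nano-Glo substrate 1:100, 5 min. % inhibition vs no-enzyme and DMSO controls, 4-parameter Hill fit.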

[9] = Primary redox qHTS assay for identification of artifact compounds. (AID 1845223)
Summary of the method: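 Redox-cycling detection via DTT (250 uM final) oxidation coupled to Amplex Red (25 uM)/HRP (250 mU/mL) in HBSS. 15 min preincubation plus 30 min after DTT, room temperature. Ex/Em 525/598 nm; 4-parameter Hill fit against DMSO and 10 uM DA3003.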

[10] = Quantitative High-Throughput drug screen in 47 multiple myeloma cell lines against the NCATS MIPE library collection: ARP1_JJKsccF8 cell viability assay (AID 1918928; note: nearly all actives have a fitted effect of over 40% in size)
Summary of the method: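 CellTiter-Glo luminescence after 48 h exposure gives viability, scaled between DMSO-only (100%) and media-only (0%) controls. Library compounds are pinned onto 500 myeloma cells per well, incubated at 37C with 5% CO2.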

Question: With `CCOc1cc(C=C2C(=O)N(c3ccccc3)N=C2C)cc(Cl)c1OCC(=O)OC` as the compound, how does the Potency [1] read?
Answer: The Potency was “inactive”.

Question: What about the Potency [2] of the same compound?
Answer: Its Potency is 9.35 µM (active).

Question: And the Potency [3]?
Answer: The Potency was 18.7 µM (active).

Question: What about the Potency [4] of the same compound?
Answer: Its Potency is “inactive”.

Question: Which results are given for `COc1ccc(-c2ccc3c(N4CCOCC4)nc(N4C[C@@H](C)O[C@@H](C)C4)nc3n2)cc1CO`?
Answer: Potency [1]: 0.469 µM (active); Potency [2]: 0.296 µM (active); Potency [3]: 1.66 µM (active); Potency [4]: 1.32 µM (active)

Question: Which Potency [1] does the source give for `COc1ccc(-c2ccc3c(N4CCOC[C@H]4C)nc(N4CCOC[C@H]4C)nc3n2)cc1CO` here?
Answer: The Potency was 0.0235 µM (active).

Question: Which Potency [2] does the source give for `Cc1ccccc1C(C(=O)NC1CCCC1)N(C(=O)Cn1cnc2ccccc21)c1cccc(F)c1` (stereo not given) here?
Answer: Its Potency is 16.6 µM (active).

Question: What about the Potency [3] of the same compound?
Answer: The Potency was “inactive”.

Question: What about the Potency [4] of the same compound?
Answer: The Potency was 0.0264 µM (active).

Question: With `COc1ccc(C2=N[C@H](c3ccc(Cl)cc3)[C@H](c3ccc(Cl)cc3)N2C(=O)N2CCNC(=O)C2)c(OC(C)C)c1` as the compound, how does the Potency [5] read?
Answer: The Potency was “inactive”.

Question: And the Potency [2]?
Answer: The Potency was 2.35 µM (active).

Question: What about the Potency [4] of the same compound?
Answer: Its Potency is 1.66 µM (active).

Question: Which results are given for `CN(C)c1ccc(Nc2nc(N)n(C(=O)c3c(F)cccc3F)n2)cc1`?
Answer: Potency [6]: inactive; Potency [7]: 1.34 µM (active); outcome [8]: inactive; outcome [9]: inactive; Potency [2]: 14.8 µM (active); Potency [3]: 20.9 µM (active); Potency [4]: 4.69 µM (active)

Question: Which Potency [5] does the source give for `COc1c(Cl)cc2c([nH]c3cnccc32)c1NC(=O)c1cccnc1C` here?
Answer: The Potency was “inactive”.

Question: What about the Potency [6] of the same compound?
Answer: Its Potency is “inactive”.

Question: And the Potency [7]?
Answer: Its Potency is “inactive”.

Question: And the outcome [8]?
Answer: Its outcome is “inactive”.

Question: What about the outcome [9] of the same compound?
Answer: The outcome was “inactive”.

Question: What about the Potency [2] of the same compound?
Answer: Its Potency is 2.96 µM (active).

Question: And the Potency [3]?
Answer: Its Potency is 3.72 µM (active).

Question: What about the Potency [4] of the same compound?
Answer: The Potency was 5.26 µM (active).

Question: For `CCn1c(-c2nonc2N)nc2cnc(Oc3cccc(NC(=O)c4ccc(OCCN5CCOCC5)cc4)c3)cc21`, which Potency [5] is on record?
Answer: The Potency was “inactive”.

Question: And the Potency [1]?
Answer: Its Potency is 14.8 µM (active).

Question: What about the Potency [2] of the same compound?
Answer: Its Potency is 8.33 µM (active).

Question: What about the Potency [4] of the same compound?
Answer: The Potency was 5.9 µM (active).

Question: With `COc1ccccc1-c1cccc(-c2c(O)c3cc(C#N)c(Cl)cc3[nH]c2=O)c1` as the compound, how does the Potency [1] read?
Answer: Its Potency is “inactive”.

Question: And the Potency [3]?
Answer: The Potency was “inactive”.

Question: And the Potency [10]?
Answer: The Potency was “inactive”.

Question: What does the source list for `Cc1csc(NC(=O)c2sc3nc4c(c(C(F)(F)F)c3c2N)CCC4)n1`?
Answer: Potency [5]: inactive; Potency [7]: inactive; outcome [8]: inactive; outcome [9]: inactive; Potency [1]: inactive; Potency [2]: inactive; Potency [4]: inactive

Question: With `CCc1cc(Nc2nccc(-c3c(-c4ccc(OC)c(C(=O)Nc5c(F)cccc5F)c4)nc4ccccn34)n2)c(OC)cc1N1CCC(N2CCN(S(C)(=O)=O)CC2)CC1` as the compound, how does the Potency [5] read?
Answer: Its Potency is “inactive”.

Question: What about the Potency [6] of the same compound?
Answer: The Potency was “inactive”.

Question: What about the outcome [8] of the same compound?
Answer: The outcome was “inactive”.

Question: What about the outcome [9] of the same compound?
Answer: The outcome was “inactive”.

Question: What about the Potency [1] of the same compound?
Answer: Its Potency is 20.9 µM (active).

Question: And the Potency [2]?
Answer: The Potency was 5.26 µM (active).

Question: And the Potency [3]?
Answer: Its Potency is 10.5 µM (active).

Question: With `O=C(O)[C@@H](c1ccc(OCc2ccc3ccccc3n2)cc1)C1CCCC1` as the compound, how does the Potency [5] read?
Answer: Its Potency is “inactive”.

Question: And the Potency [1]?
Answer: Its Potency is “inactive”.

Question: What about the Potency [4] of the same compound?
Answer: The Potency was “inactive”.

Question: What about the Potency [10] of the same compound?
Answer: The Potency was “inactive”.

Question: For `COc1ccc(-c2oc3cc(OC)ccc3c2C(=O)c2ccc(C#N)cc2)cc1`, which Potency [4] is on record?
Answer: Its Potency is 7.43 µM (active).

Question: With `CCOC(=O)N[C@@H]1CC[C@@H]2[C@@H](C1)C[C@H]1C(=O)O[C@H](C)[C@H]1[C@@H]2C=Cc1ccc(-c2cccc(F)c2)cn1` as the compound, how does the Potency [4] read?
Answer: The Potency was 18.7 µM (active).

Question: What does the source list for `C[C@]12CC[C@H](O)CC1=CC[C@@H]1[C@H]2CC[C@]2(C)C(c3cccnc3)=CC[C@H]12`?
Answer: Potency [1]: inactive; Potency [2]: inactive; Potency [3]: inactive; Potency [4]: inactive; Potency [10]: inactive

Question: For `CC(C)(C)OC(=O)CN(Cc1ccc(Cl)cc1)Cc1ccc([N+](=O)[O-])s1`, which Potency [5] is on record?
Answer: The Potency was “inactive”.

Question: What about the Potency [1] of the same compound?
Answer: Its Potency is “inactive”.

Question: And the Potency [3]?
Answer: The Potency was “inactive”.
